From PubChem BioAssay (EPA / NIEHS)
The source made the active and inactive calls. Rule for the calls: active = hit-call score of the fitted dose curve at least 0.9, where 1 is the maximum; inactive = score below 0.9.

biological target: Hepatocyte nuclear factor 6 (Homo sapiens) (UniProt Q9UBC0); assay: ATG_HNF6_CIS: Attagene CIS-FACTORIAL HepG2 Assay for human Hepatocyte Nuclear Factor 6 (HNF6) (AID 2282952); conditions: HepG2 Attagene cis-factorial HNF6 reporter transcription; actives raise or lower the signal
Protocol: ATG_CIS is a cell-based, multiplexed-readout assay that uses HepG2, a human liver cell line, with measurements taken at 24 hours after chemical dosing in a 24-well plate.ATG_HNF6_CIS is one of 52 assay component(s) measured or calculated from the ATG_CIS assay. It is designed to make measurements of mRNA induction, a form of inducible reporter, as detected with fluorescence intensity signals by Reverse transcription polymerase chain reaction (RT-PCR) and Capillary electrophoresis technology.Data from the assay component ATG_HNF6_CIS was analyzed into 1 assay endpoint. This assay endpoint, ATG_HNF6_CIS, was analyzed with bidirectional fitting relative to DMSO as the negative control and baseline of activity. Using a type of inducible reporter, measures of mRNA for gain or loss-of-signal activity can be used to understand the reporter gene at the transcription factor-level as they relate to the gene ONECUT1. Furthermore, this assay endpoint can be referred to as a primary readout, because this assay has produced multiple assay endpoints where this one serves a reporter gene function. To generalize the intended target to other relatable targets, this assay endpoint is annotated to the dna binding intended target family, where the subfamily is homeobox protein.
Human liver HepG2 cells are transiently transfected with multiple reporter transcription units (MRTUs) in 6-well plates using FuGene 6 reagent (Roche; 3 ml FuGene/1 mg DNA). The MRTU constructs are regulated by a cis-regulating element (promoter). […] A major difference between the CIS and TRANS system is that in CIS activities of endogenous TFs are measured, whereas the TRANS assay evaluates changes in activities of exogenous, chimeric NR-Gal4 proteins. […] At the end of 24 hour incubation, total RNA was isolated using TriZol reagent (Invitrogen). The isolated RNA is then reverse-transcribed using oligo(dT) primer and Mo-MLV reverse transcriptase (Invitrogen) with DNAse I (Ambion) treatment for 30 min. The one-tenth of the produced cDNA was amplified by PCR using Taq DNA polymerase (Invitrogen) and two reporter sequence-specific primers. The PCR products were fluorescently labeled by primer extension with 6-arboxyfluorescein (6-FAM) 5'-labeled reporter sequence-specific primer (2 min at 95 C, 20 s at 68 C and 10 min at 72 C) and these products were digested with 5U of HpaI (New England Biolabs) for 2h at 37 C. The fragments were purified using Qiaquick PCR columns (Qiagen), analyzed on an ABI 3130xL genetic analyzer (Applied Biosystems) with peak positions identified by using a set of X-rhodamine (ROX)-labeled MapMarker1000 molecular weight standards (BioVentures). The raw capillary electrophoresis data was processed using Attagraph software (Attagene).

Chain of Hepatocyte nuclear factor 6 (Homo sapiens) (Q9UBC0 whole entry, looked up): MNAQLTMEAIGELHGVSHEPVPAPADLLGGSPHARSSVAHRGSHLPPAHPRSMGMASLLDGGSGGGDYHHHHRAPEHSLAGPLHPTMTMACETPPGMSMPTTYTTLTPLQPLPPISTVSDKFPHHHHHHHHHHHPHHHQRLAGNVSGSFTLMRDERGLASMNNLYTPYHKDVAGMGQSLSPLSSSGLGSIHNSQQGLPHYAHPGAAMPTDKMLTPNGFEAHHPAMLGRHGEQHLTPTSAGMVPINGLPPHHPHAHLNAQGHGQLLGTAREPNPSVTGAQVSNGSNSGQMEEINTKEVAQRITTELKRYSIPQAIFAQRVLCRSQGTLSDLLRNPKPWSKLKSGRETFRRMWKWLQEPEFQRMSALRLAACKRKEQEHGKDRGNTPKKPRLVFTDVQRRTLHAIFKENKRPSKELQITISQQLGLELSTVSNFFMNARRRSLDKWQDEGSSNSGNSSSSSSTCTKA

SMILES	outcome	AC50
CC(C)C(=O)OCc1ccccc1	inactive	–
Cc1cc(C)c(O)c(C(C)(C)C)c1	inactive	–
OCC(O)CC(F)(F)C(F)(F)C(F)(F)C(F)(F)F (stereo not given)	inactive	–
CO[Si](CCCOCC1CO1)(OC)OC (stereo not given)	inactive	–
CCCCC(CC)COC(=O)c1ccc(N(C)C)cc1 (stereo not given)	inactive	–
C=CC(=O)OCCC(F)(F)C(F)(F)C(F)(F)C(F)(F)F	inactive	–
O=C(c1ccccc1)c1ccc(Cl)cc1	inactive	–
CCOCN(C(=O)CS(=O)(=O)O)c1c(C)cccc1CC	inactive	–
Brc1ccccn1	inactive	–
Nc1cccnc1N	inactive	–
O=C(O)C(F)(F)C(F)(F)C(F)(F)OC(F)(C(F)(F)F)C(F)(F)F	inactive	–
OCC(F)(F)C(F)(F)C(F)(F)CO	inactive	–
CSc1ccc(Cl)cc1	inactive	–
OCC1CCCO1 (stereo not given)	inactive	–
OCC(O)CC(F)(F)C(F)(F)C(F)(F)C(F)(F)C(F)(F)C(F)(F)C(F)(F)C(F)(F)F (stereo not given)	inactive	–
NC(=O)C(F)(F)C(F)(F)C(F)(F)F	inactive	–
CCc1ccc(C)nc1	inactive	–
CN(C(=O)C(F)(F)C(F)(F)C(F)(F)F)[Si](C)(C)C	inactive	–
O=S(=O)(O)CCC(F)(F)C(F)(F)C(F)(F)C(F)(F)F	inactive	–
CCCCCC/C=C/CCCCCCCC(=O)O	inactive	–

SMILES	outcome	AC50
O=C=Nc1cccc2c(N=C=O)cccc12	inactive	–
CCc1cc(Cc2cc(CC)c(N)c(CC)c2)cc(CC)c1N	–	56.6 µM (active)
CSc1ccc(O)cc1C	inactive	–
CN(N=O)C(=O)N[C@@H]1[C@@H](O)[C@H](O)[C@@H](CO)O[C@@H]1O	inactive	–
CCCCOC(=O)[C@H](C)O	inactive	–
Cc1ccc(O)c(-n2nc3ccccc3n2)c1	inactive	–
CCCC(=O)OCC(COC(=O)CCC)OC(=O)CCC	inactive	–
COC(F)(C(F)F)C(F)(F)F (stereo not given)	inactive	–
CCOCOCC	inactive	–
OCCCCC(F)(F)C(F)(F)C(F)(F)C(F)(F)F	inactive	–
CC(O)C#CC(C)O (stereo not given)	–	70.5 µM (active)
CN1CN(C)CN(C)C1	inactive	–
NCC(F)(F)C(F)(F)C(F)(F)C(F)(F)C(F)(F)C(F)(F)C(F)(F)C(F)(F)F	inactive	–
O=C(c1ccccc1)c1ccc(O)cc1O	inactive	–
CCn1c2ccccc2c2ccccc21	inactive	–
C=C(C)CCCC	inactive	–
CCN(CC)c1ccc(C=O)c(O)c1	inactive	–
COCCC(=O)OC	inactive	–
NS(=O)(=O)C(F)(F)C(F)(F)C(F)(F)C(F)(F)C(F)(F)C(F)(F)F	inactive	–
CCOC(OCC)OCC	inactive	–
